Results reported in PubChem BioAssay (EPA / NIEHS).
Activity calls are given as the source filed them. How the source made its calls: active means hit-call score of the fitted dose curve at least 0.9, where 1 is the maximum; inactive means score below 0.9.

read-out: Cytochrome P450 (CYP1A2), CYP1A2 (gene 1544); assay: LTEA_HepaRG_CYP1A2: Life Technologies and Expression Analysis (LTEA) Assay for Cytochrome P450 (CYP1A2) using HepaRG (AID 2283479); conditions: mRNA level, 48 h; actives raise or lower the signal;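 on AC50: TaqMan qRT-PCR transcript level normalized to ACTB GAPDH and POLR2A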
Protocol: LTEA_HepaRG is a cell based, multiplexed-readout assay that uses HepaRG, a human liver cell line, with measurements taken at 48 hours after chemical dosing on a 96-well plate.LTEA_HepaRG_CYP1A2 is one of 102 assay component(s) measured in the LTEA HepaRG cell culture assay. It is a marker of NR mediated metabolism.Data from the assay component LTEA_HepaRG_CYP1A2 was analyzed into 1 endpoint. This assay endpoint, LTEA_HepaRG_CYP1A2, was analyzed with bidirectional fitting relative to DMSO as the negative control and baseline of activity. Using a type of inducible reporter, measures of mRNA induction for gain or loss-of-signal activity can be used to understand regulation of transcription factor activity. To generalize the intended target to other relatable targets, this assay endpoint is annotated to the cyp intended target family, where the subfamily is xenobiotic metabolism.
A total of 1060 chemcials from the ToxCast library were tested in eight-point concentration-response experiments. Cell culture and cytotoxicity assays were conducted at Thermo Fisher Scientific's Custom Services facility (Madison, WI). A single lot of human HepaRG cells (Thermo Fisher Scientific, Frederick, MD) was used for the cell culture experiments. 96-well format collagen type I coated plates of human HepaRG cells were prepared using established methods. Briefly, cryopreserved HepaRG cells were thawed, plated at a density of approximately 100,000 cells/well in HepaRG Thaw, Plate, and General Purpose media (HPRG770, Thermo Fisher Scientific), and incubated for 48 hours. 0.5% DMSO was selected as vehicle control to balance the requisite need of DMSO in HepaRG cultures to maintain differentiation (for example, baseline metabolism, proportions of hepatocytes vs. cholangiocytes), while enabling further hepatic receptor pathway activation (for example, PXR and CAR) in response to chemical exposure. 48 hours after plating, the culture medium was replaced with HepaRG Serum-Free Incudtion Media. Cells were exposed to each test chemical in duplicate and maintained in CO2 incubators for another 48 hours. Chemical plates were thawed to room temperature and 200x concentrations of treatment groups were prepared. 8-point conentration-reponse curves were made with the highest exposure at 100 uM, followed by half-log dilutions, all in 0.5% DMSO. Each test plate contained variouse controls, induction positive controls (1mM phenobarbital), cytotoxicity positive controls ([…] aflatoxin B1), vehicle controls (0.5% DMSO), and total lysis controls (0.5% DMSO). Cell morphology images were taken using an Essen IncuCyte FLR automated microscope, with six 96-well plates imaged in about 24 minutes. Images were captured and exported and JPEG files. Spent culture media was transfered to black-well plates for the LDH assay, and remaining media was sorted at -80 C for later use. Cells were treated with RLT buffer and frozen until shipped for gene expression analysis. Total RNA was isolated from the cell suspension in 75 uL of Buffer RLT (Qiagen, Germantown, MD 20874) by Quintiles/Expression Analysis (Durham, NC) using a custom isolation procedure. Total RNA from each plate well was transferred to a preamplification plate. Fluidigm's 96.96 Dynamic ArrayTM (Fluidigm, Amsterdam, the Netherlands) technology was used for gene expression analyses by quantitative reverse transcription polymerase chain reaction (qRT-PCR, performed by Quintiles/Expression Analysis, Durham, NC)89. Standard TaqManTM Assays (Applied Biosystems/ThermoFisher Scientific, Foster City, CA) were used to assess the expression of 93 genes selected based on their selectivity and sensitivity to important hepatic receptors known to be modulated by environmental chemicals; importance in human hepatocyte functionality; and hepatotoxicity. […]

outcome, inactive:
CCCC[C@H]1CN(CC2CCOCC2)C(=O)OC12CCN(C1(C)CCN(C(=O)c3c(C)ncnc3C)CC1)CC2
CC1(C)C(=O)NC(=O)N1CO
CC(N)=O
CCCCCCCC(=O)OC
CCCCCCC(CCCCCCCCCCC(=O)OCC(COC(C)=O)OC(C)=O)OC(C)=O (stereo not given)
CCN(CC)CCOc1ccc(C(=C(Cl)c2ccccc2)c2ccccc2)cc1
OCC(O)CO
O=C(NS(=O)(=O)/C=C/c1cccs1)c1ccc(F)cc1Br
CO[C@@H]1COCC[C@@H]1N[C@@H]1CC[C@@](C(=O)N2CCc3ncc(C(F)(F)F)cc3C2)(C(C)C)C1
C/C=C/c1ccc(OC)cc1
COC(=O)CCC(=O)OC
O=NO
O=C1O[C@H]([C@H](O)CO)C(O)=C1O
CC(COCC(C)OC(=O)c1ccccc1)OC(=O)c1ccccc1 (stereo not given)
O=C1CCCCC1
CC(C)COC(=O)CCCCC(=O)OCC(C)C
CC(=O)OCC(COC(C)=O)OC(C)=O
CCCCc1nc2cccnc2n1Cc1ccc(-c2ccccc2-c2nnn[nH]2)cc1
CC(C)c1cccc(C(C)C)c1
CN(C)C(=O)NC1(c2ccccc2)CCN(CCC[C@]2(c3ccc(Cl)c(Cl)c3)CCCN(C(=O)c3ccccc3)C2)CC1
O=C(N[C@@H](c1ccccc1)[C@@H]1CCCCN1)c1cccc(C(F)(F)F)c1Cl

AC50, active:
CC(C)NCC(O)c1ccc(O)c(O)c1 (stereo not given) 0.204 µM
CCCCC(CC)CO (stereo not given) 50 µM
O=[Si]=O 50 µM
O=C(O)CN(CC(=O)O)CC(=O)O 45.8 µM
O=Cc1ccccc1C=O 7.32 µM
CN(C)CCCN1c2ccccc2Sc2ccc(Cl)cc21 19.4 µM
Cc1cc(Cc2ccc(N)c(C)c2)ccc1N 50 µM
CC1=C(C)S(=O)(=O)CCS1(=O)=O 9.92 µM
Cc1cc(SC2=C(O)C[C@@](CCc3ccc(N)cc3)(C(C)C)OC2=O)c(C(C)(C)C)cc1CO 0.572 µM
CCc1nc(N)nc(N)c1-c1ccc(Cl)cc1 23.8 µM
NC(=Nc1ccccc1)Nc1ccccc1 50 µM
COc1ccc(C(=O)Nc2nc3ccccc3c(NCc3ccccc3)c2C#N)cc1 3 µM
S=c1[nH]c2ccccc2s1 10.7 µM
COc1ccc(OC(F)(F)F)cc1CN[C@H]1CCCN[C@H]1c1ccccc1 15.8 µM
O=C1OC(c2ccc(O)cc2)(c2ccc(O)cc2)c2ccccc21 72.4 µM
CCC(C)N(C)C(=O)c1cc2ccccc2c(-c2ccccc2Cl)n1 (stereo not given) 50.5 µM
N[C@@H](Cc1c[nH]c2ccccc12)C(=O)O 14.4 µM
CC(=O)OC1CC(C)OC(C)O1 (stereo not given) 50 µM
Oc1ccc(O)cc1 50 µM
